# In PMC6451091, “NextPBM: a platform to study cell-specific transcription factor binding and cooperativity”:
# The full ranking holds about 3,700 sequences; the median of “z-score” is about 4, and the highest 2% start at about 8.4. Only a selection was taken, and the highest values are over-represented in it overall.
# Assays:
# PU.1 (IVT) [1] = target: PU.1 (IVT) (UniProt P17947 1-270); assay: protein-binding microarray (PBM); 20 mM HEPES pH 7.9, 100 mM NaCl, 1 mM DTT, 0.2 mg/mL BSA, 0.02% Triton X-100, 2% milk, 0.4 mg/mL salmon testes DNA; 1 h; temperature not stated; high values mean tight binding; conditions: dsDNA, one strand shown
# Procedure, shortened: (§1)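 Full-length untagged PU.1 was made by coupled human in vitro transcription/translation. It was bound for 1 h to custom double-stranded DNA microarrays carrying 20-bp genomic sites and single-nucleotide variants, 10 probes per site (5 per orientation). The binding buffer was HEPES pH 7.9 with 100 mM NaCl, 2% milk and salmon testes DNA. Bound protein was detected with anti-PU.1 and then a fluorescent secondary antibody. Binding is a z-score from scanned fluorescence after linear-regression normalisation.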
# PU.1 (IVT) [2] = target: PU.1 (IVT) (UniProt P17947 1-270); assay: as above; conditions: dsDNA, one strand shown; remark: listed apart in the source
# Procedure, shortened: as §1
Sequence,binding signal (PU.1 (IVT) [1]) [z-score],binding signal (PU.1 (IVT) [2]) [z-score]
GCCTAGCACTGATAGAGGAAGTGCAACCAGTGCTAGGTCTTGATTCGCTTGACGCTGCTG,4.92,
GCCTAGCACGATAGCAGGAAGTGAAACTAGTGCTAGGTCTTGATTCGCTTGACGCTGCTG,3.14,
GCCTAGCACGCAGAGAGGAAGTGTGAATGGTGCTAGGTCTTGATTCGCTTGACGCTGCTG,3.72,
GCCTAGCACTGAGAGGAGAAGTGAAACCCGTGCTAGGTCTTGATTCGCTTGACGCTGCTG,,1.26
GCCTAGCACATTTCTGGGAAGTGAAACTAGTGCTAGGTCTTGATTCGCTTGACGCTGCTG,1.93,
GCCTAGCACATAAAAGGGAAGTGGGGCATGTGCTAGGTCTTGATTCGCTTGACGCTGCTG,5.38,
GCCTAGCACAGAAAAAGGAAGTGAGCAAAGTGCTAGGTCTTGATTCGCTTGACGCTGCTG,5.53,
GCCTAGCACTTAAAGAGGAAGAGCATCTTGTGCTAGGTCTTGATTCGCTTGACGCTGCTG,3.21,
GCCTAGCACTCAAAGAGGAAGTGACATTTGTGCTAGGTCTTGATTCGCTTGACGCTGCTG,,7.03
GCCTAGCACGAAAAAGGGAACTGGTTGGGGTGCTAGGTCTTGATTCGCTTGACGCTGCTG,,5.22
GCCTAGCACGGAAGAAGGAAGTGGGGGCCGTGCTAGGTCTTGATTCGCTTGACGCTGCTG,,3.66
GCCTAGCACAGGAGGAGGAAGTGGGGGGAGTGCTAGGTCTTGATTCGCTTGACGCTGCTG,,4.05
GCCTAGCACGATAAGAGGAACTGTAAGCTGTGCTAGGTCTTGATTCGCTTGACGCTGCTG,,3.92
GCCTAGCACTGAGAGGAGAAGTGAAATCTGTGCTAGGTCTTGATTCGCTTGACGCTGCTG,1.39,
GCCTAGCACCAAATTAGGAACTGATGCGGGTGCTAGGTCTTGATTCGCTTGACGCTGCTG,2.14,
GCCTAGCACGCTAAGAGGAAGTCCTCTGTGTGCTAGGTCTTGATTCGCTTGACGCTGCTG,5.07,
GCCTAGCACAAAAAGAGGAAGTGGTACAAGTGCTAGGTCTTGATTCGCTTGACGCTGCTG,,8.76
GCCTAGCACAAAAAGCGGAAGTGCAAAAGGTGCTAGGTCTTGATTCGCTTGACGCTGCTG,,8.5
GCCTAGCACAAAAAAAGGAAGTGAGATAAGTGCTAGGTCTTGATTCGCTTGACGCTGCTG,,6.74
GCCTAGCACAAAAAAAGGAAGTGGTAGCAGTGCTAGGTCTTGATTCGCTTGACGCTGCTG,,6.75
GCCTAGCACAAAAAGAGGAAGGGACCCAAGTGCTAGGTCTTGATTCGCTTGACGCTGCTG,,5.29
GCCTAGCACAAAAAAAGGAAGTGCTCAAGGTGCTAGGTCTTGATTCGCTTGACGCTGCTG,6.42,
GCCTAGCACAAAAAGAGGAAGTGATGATGGTGCTAGGTCTTGATTCGCTTGACGCTGCTG,,9.07
GCCTAGCACAAAAGGAGGAAGTGATGATGGTGCTAGGTCTTGATTCGCTTGACGCTGCTG,6.55,
GCCTAGCACAAGAGGAGGAAGTGAGAGAGGTGCTAGGTCTTGATTCGCTTGACGCTGCTG,,4.33
GCCTAGCACAAAAAGAGGAAGGGTGGCTGGTGCTAGGTCTTGATTCGCTTGACGCTGCTG,4.91,

Sequence,binding signal (PU.1 (IVT) [1]) [z-score],binding signal (PU.1 (IVT) [2]) [z-score]
GCCTAGCACACAAAGGGGAAGTGCTAGGGGTGCTAGGTCTTGATTCGCTTGACGCTGCTG,6.35,
GCCTAGCACAAAAAGAGGAAGTGAGATGGGTGCTAGGTCTTGATTCGCTTGACGCTGCTG,,8.88
GCCTAGCACGAAAGGAGGAAGTGAAACTGGTGCTAGGTCTTGATTCGCTTGACGCTGCTG,6.19,
GCCTAGCACCAAATGAGGAATTGATGCGGGTGCTAGGTCTTGATTCGCTTGACGCTGCTG,2.8,
GCCTAGCACCAGAAAAGGAAGTAAGCCACGTGCTAGGTCTTGATTCGCTTGACGCTGCTG,,3.98
GCCTAGCACAAAAGAGGGAAGTGACATTCGTGCTAGGTCTTGATTCGCTTGACGCTGCTG,5.89,
GCCTAGCACAAAAAAAGGAAGTACAGTAAGTGCTAGGTCTTGATTCGCTTGACGCTGCTG,,6.54
GCCTAGCACGCAAAGAGGAAGTGACTCAAGTGCTAGGTCTTGATTCGCTTGACGCTGCTG,,6.81
GCCTAGCACAAAAAGAGGAAGTGACTTCAGTGCTAGGTCTTGATTCGCTTGACGCTGCTG,,8.34
GCCTAGCACAAAAAGAGGAAGTGACTCACGTGCTAGGTCTTGATTCGCTTGACGCTGCTG,,8.49
GCCTAGCACAAAAAGAGGAAGTACATTAAGTGCTAGGTCTTGATTCGCTTGACGCTGCTG,,8.68
GCCTAGCACGATTTGAGGAAATGAAACTTGTGCTAGGTCTTGATTCGCTTGACGCTGCTG,3.79,
GCCTAGCACAAAAAGGGGAAGTCATCTATGTGCTAGGTCTTGATTCGCTTGACGCTGCTG,,8.05
GCCTAGCACAATATGAGGAAGTGCTCTAGGTGCTAGGTCTTGATTCGCTTGACGCTGCTG,6.67,
GCCTAGCACTTACACAGGAAGTGCTGGCAGTGCTAGGTCTTGATTCGCTTGACGCTGCTG,2.14,
GCCTAGCACAAAAAGAGGAAGTCCTATTTGTGCTAGGTCTTGATTCGCTTGACGCTGCTG,,8.54
GCCTAGCACACAAAGAGGAAGTCCCATTTGTGCTAGGTCTTGATTCGCTTGACGCTGCTG,,7.29
GCCTAGCACAAAATGAGGAAGTCATTCTTGTGCTAGGTCTTGATTCGCTTGACGCTGCTG,,8.35
GCCTAGCACAAAAAGAGGAAGTGCTACTTGTGCTAGGTCTTGATTCGCTTGACGCTGCTG,,8.88
GCCTAGCACAAAAAGAGGAAGAGGCGCTTGTGCTAGGTCTTGATTCGCTTGACGCTGCTG,,5.63
GCCTAGCACAAAAACAGGAAGTCCTATTCGTGCTAGGTCTTGATTCGCTTGACGCTGCTG,,7.91
GCCTAGCACAAAAAGAGGAAGTCATTCTTGTGCTAGGTCTTGATTCGCTTGACGCTGCTG,,8.71
GCCTAGCACAAAAAGAGGAAGAGAAACTTGTGCTAGGTCTTGATTCGCTTGACGCTGCTG,,6.04
GCCTAGCACAAAAATAGGAAATGAAAGTAGTGCTAGGTCTTGATTCGCTTGACGCTGCTG,3,
GCCTAGCACGAAAGAGGGAAGTGGGCATAGTGCTAGGTCTTGATTCGCTTGACGCTGCTG,,4.48
GCCTAGCACGCAGGGAGGAAGTGGGGAAGGTGCTAGGTCTTGATTCGCTTGACGCTGCTG,3.42,
